Over roughly 33,000 sequences, “normalized occupancy” has its median near 0.075; the highest 2% begin near 0.095. Shown is part of a subset that was picked to be rich in the highest values.

The target of the experiment is MaxL homodimer (Homo sapiens, UniProt P61244 1-160). Nature of the experiment: universal protein-binding microarray (PBM); PBS-based mixture, 10 nM His-tagged protein dimer, 2% milk, 200 ng/uL BSA, 50 ng/uL salmon testes DNA, 0.02% TX-100; detection with Alexa 488 anti-His antibody;; high values mean tight binding. To be noted: protein: recombinant; tags: C-terminal His-tag (pET21a); chain copies: 2; dsDNA, one strand shown. Put shortly: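 His-tagged protein dimer at 10 nM was incubated on Agilent 4 x 44 K arrays with the 'all 10-mer' universal design. Bound protein was tagged with 10 ng/μL fluorophore-conjugated anti-His antibody, and arrays were scanned on a GenePix 4400A. Binding occupancy for each 8-mer is its fluorescence intensity normalised to the highest-ranked 8-mer's intensity.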
Chain of MaxL homodimer (P61244 whole entry): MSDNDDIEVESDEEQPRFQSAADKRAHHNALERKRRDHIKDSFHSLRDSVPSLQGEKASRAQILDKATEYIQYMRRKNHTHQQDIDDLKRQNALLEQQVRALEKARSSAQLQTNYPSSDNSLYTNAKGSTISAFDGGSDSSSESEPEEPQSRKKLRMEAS
Consider CCCATGTC, for which the binding signal came out at 0.0854 normalized occupancy.

With CGTGTGGA, the binding signal turned out to be 0.0865 normalized occupancy.

With ATGGCTCA, the binding signal is 0.0798 normalized occupancy.

Turning to AGGAGACA, the binding signal is 0.084 normalized occupancy.

Regarding CATGTGTC, the binding signal amounted to 0.125 normalized occupancy.

On to GATGCACC, for which the binding signal stood at 0.0775 normalized occupancy.

Take AGCATACT: the binding signal came to 0.0804 normalized occupancy.

CATGCGAG: the binding signal is 0.0975 normalized occupancy.

Turning to CCGTGAGG, the binding signal was determined as 0.0784 normalized occupancy.

GTGCACTA: the binding signal came to 0.0769 normalized occupancy.

For AAGACAAG, the binding signal was 0.0722 normalized occupancy.

Turning to CATGGTCG, the binding signal stood at 0.0925 normalized occupancy.

In the case of CAAGTGGC, the binding signal turned out to be 0.0744 normalized occupancy.

AACGCTTC: the binding signal stood at 0.0768 normalized occupancy.

Take ATGTGGAC: the binding signal stood at 0.0955 normalized occupancy.

Consider CCCATGAC, for which the binding signal turned out to be 0.0853 normalized occupancy.

As to AACTAATT, the binding signal came to 0.0744 normalized occupancy.

Regarding AGTGGTCG, the binding signal was determined as 0.0719 normalized occupancy.

As to CATGCGCC, the binding signal worked out at 0.111 normalized occupancy.

Take CGTTTAGA: the binding signal stood at 0.0747 normalized occupancy.

Regarding ATGCCCTG, the binding signal came to 0.0757 normalized occupancy.

Take AAAATGAC: the binding signal came out at 0.0766 normalized occupancy.

Turning to CAAGGAAC, the binding signal turned out to be 0.079 normalized occupancy.

CAGGTGGG: the binding signal was 0.101 normalized occupancy.

For GATGCATC, the binding signal was 0.0787 normalized occupancy.

For CAACGTGA, the binding signal worked out at 0.118 normalized occupancy.

Regarding CAAGCGCG, the binding signal was determined as 0.0759 normalized occupancy.

As for GACGCATC, the binding signal was determined as 0.077 normalized occupancy.

For the sequence CACGCTTC, the binding signal is 0.098 normalized occupancy.

For the sequence ACAAATTG, the binding signal worked out at 0.0753 normalized occupancy.

As to ACAAGGCT, the binding signal worked out at 0.0781 normalized occupancy.

Consider ACGCGCGA, for which the binding signal was determined as 0.0786 normalized occupancy.

Take AACGCTAC: the binding signal was 0.0825 normalized occupancy.

As for CATCATGC, the binding signal worked out at 0.0995 normalized occupancy.

Regarding CCGTGTGC, the binding signal worked out at 0.0858 normalized occupancy.

Consider GATCACGA, for which the binding signal was found to be 0.0786 normalized occupancy.

AATGAGGC: the binding signal stood at 0.0776 normalized occupancy.

On to GCGTGCCA, for which the binding signal stood at 0.09 normalized occupancy.

Consider CATGCGGG, for which the binding signal was 0.121 normalized occupancy.

Consider CAACGCGC, for which the binding signal worked out at 0.0787 normalized occupancy.

Consider CCCACGGC, for which the binding signal was 0.0782 normalized occupancy.

For TGACTCAA, the binding signal was found to be 0.0763 normalized occupancy.

As for AGTGCATG, the binding signal amounted to 0.0988 normalized occupancy.

For the sequence CAGATGGG, the binding signal is 0.0837 normalized occupancy.

For GACGTGGA, the binding signal was 0.087 normalized occupancy.

For the sequence AGATTTGC, the binding signal was 0.0766 normalized occupancy.

Consider ACCTAAGT, for which the binding signal amounted to 0.0745 normalized occupancy.

Consider ACACGCGA, for which the binding signal came to 0.116 normalized occupancy.

Take CCATGCCC: the binding signal was found to be 0.0935 normalized occupancy.

Regarding ACCCCCCA, the binding signal was 0.0865 normalized occupancy.

ACACATTG: the binding signal came out at 0.102 normalized occupancy.

For GCTTACCA, the binding signal worked out at 0.0723 normalized occupancy.

For the sequence AGATGCCC, the binding signal was 0.0786 normalized occupancy.

For the sequence CCTGTGCG, the binding signal was 0.0733 normalized occupancy.

AATCACGG: the binding signal came out at 0.0727 normalized occupancy.

Consider CTGGACGA, for which the binding signal turned out to be 0.0734 normalized occupancy.

On to ATGTGATA, for which the binding signal was 0.0999 normalized occupancy.

Take GACATGTC: the binding signal came to 0.0872 normalized occupancy.

For ACCGTGTC, the binding signal came out at 0.072 normalized occupancy.

Take ACACACGA: the binding signal stood at 0.0911 normalized occupancy.

As to CACACCCA, the binding signal was found to be 0.0877 normalized occupancy.

Consider CGCATAGC, for which the binding signal is 0.0734 normalized occupancy.

As for ATGCATAG, the binding signal stood at 0.0814 normalized occupancy.

For the sequence CTCTATTA, the binding signal was determined as 0.0807 normalized occupancy.

CTCGTGTA: the binding signal was 0.103 normalized occupancy.

As for AGAATGTC, the binding signal was 0.0744 normalized occupancy.

On to CCATGGTA, for which the binding signal turned out to be 0.0851 normalized occupancy.

For AAGACATG, the binding signal was found to be 0.0912 normalized occupancy.

Consider AGACTTGG, for which the binding signal worked out at 0.0722 normalized occupancy.

For the sequence ATACAAGG, the binding signal is 0.0755 normalized occupancy.

With ATCATGTA, the binding signal came out at 0.0811 normalized occupancy.

For the sequence ATAGCATG, the binding signal came to 0.103 normalized occupancy.

Turning to CCACGCCC, the binding signal came out at 0.0948 normalized occupancy.

Turning to CTGTTGTA, the binding signal was found to be 0.0736 normalized occupancy.

As for AAACGTAG, the binding signal came out at 0.0771 normalized occupancy.

Turning to GGACGCGA, the binding signal amounted to 0.0754 normalized occupancy.

Turning to CGTAGCAG, the binding signal was 0.0734 normalized occupancy.

With ACGTGTTC, the binding signal came to 0.104 normalized occupancy.

Regarding ACGTGGAT, the binding signal worked out at 0.104 normalized occupancy.

For ACGCATTC, the binding signal is 0.0764 normalized occupancy.

As for ACTCGTGG, the binding signal worked out at 0.0955 normalized occupancy.

Regarding AGGATGTG, the binding signal came to 0.0831 normalized occupancy.

With GCGTGCAC, the binding signal is 0.109 normalized occupancy.

In the case of ACCATGGG, the binding signal was found to be 0.0927 normalized occupancy.

In the case of CACCCATG, the binding signal came to 0.1 normalized occupancy.

For CATGAGGG, the binding signal worked out at 0.109 normalized occupancy.

On to GGGTGGTA, for which the binding signal is 0.0821 normalized occupancy.

Regarding GGCCAACC, the binding signal came to 0.0741 normalized occupancy.

Consider GGGTGTTA, for which the binding signal amounted to 0.0779 normalized occupancy.

With AAGAGGGC, the binding signal was determined as 0.0738 normalized occupancy.

In the case of CATGTGCG, the binding signal turned out to be 0.181 normalized occupancy.

In the case of ATCATGGA, the binding signal stood at 0.0834 normalized occupancy.

Turning to CTTGGTCC, the binding signal came out at 0.0723 normalized occupancy.

In the case of ACCGCATG, the binding signal amounted to 0.146 normalized occupancy.

Take AACGCATC: the binding signal was found to be 0.0731 normalized occupancy.

Consider ACCGTGGA, for which the binding signal turned out to be 0.0797 normalized occupancy.

As to CACGCGGC, the binding signal was determined as 0.151 normalized occupancy.

For ACGGGTGA, the binding signal was found to be 0.0801 normalized occupancy.

GATGTGCA: the binding signal was 0.0814 normalized occupancy.

ACACACGT: the binding signal came out at 0.0986 normalized occupancy.

GACCTTAC: the binding signal came out at 0.0765 normalized occupancy.

As to ATTGTCTG, the binding signal is 0.0774 normalized occupancy.

On to AAAGCATA, for which the binding signal came out at 0.0783 normalized occupancy.

With CCACATCA, the binding signal was 0.0798 normalized occupancy.

CGCCATGC: the binding signal turned out to be 0.0988 normalized occupancy.

On to ATCATGTG, for which the binding signal came out at 0.137 normalized occupancy.

On to ACATAGAA, for which the binding signal amounted to 0.0839 normalized occupancy.

For CGACTAAA, the binding signal was 0.0736 normalized occupancy.

Take CTGACTCA: the binding signal turned out to be 0.0764 normalized occupancy.

As to CAGCGTGG, the binding signal came to 0.129 normalized occupancy.

For the sequence CACACATG, the binding signal came out at 0.136 normalized occupancy.

Turning to CCGAACAA, the binding signal was found to be 0.0756 normalized occupancy.

Turning to ACGTGATC, the binding signal amounted to 0.108 normalized occupancy.

For the sequence ACAATGCG, the binding signal amounted to 0.0867 normalized occupancy.

With GAAGCATC, the binding signal was 0.076 normalized occupancy.

Turning to TGCATGAA, the binding signal was determined as 0.0821 normalized occupancy.

For ATGCACGG, the binding signal came out at 0.0875 normalized occupancy.

For ACCACATC, the binding signal was 0.0807 normalized occupancy.

AGTGTGTA: the binding signal came to 0.0806 normalized occupancy.

Regarding TCACATAA, the binding signal came to 0.0812 normalized occupancy.

Take AATTAAGC: the binding signal stood at 0.0756 normalized occupancy.

Regarding ATGCGAGG, the binding signal amounted to 0.0841 normalized occupancy.

Regarding CCCTGGAA, the binding signal turned out to be 0.0745 normalized occupancy.

Turning to CGTCACTC, the binding signal was determined as 0.074 normalized occupancy.

Turning to GAGATGCC, the binding signal was 0.0786 normalized occupancy.

Consider GATGTGTA, for which the binding signal worked out at 0.0848 normalized occupancy.

Turning to ATCATGAT, the binding signal stood at 0.0928 normalized occupancy.

In the case of AGATGCCG, the binding signal is 0.0739 normalized occupancy.

For the sequence CATTAGCG, the binding signal amounted to 0.0779 normalized occupancy.

In the case of ATCGTGGA, the binding signal was 0.084 normalized occupancy.

With TACGAGGA, the binding signal was determined as 0.0793 normalized occupancy.

For the sequence ATAACATC, the binding signal came out at 0.0807 normalized occupancy.

In the case of CAGGCATC, the binding signal was determined as 0.0725 normalized occupancy.

Consider GCTCGTGA, for which the binding signal worked out at 0.0843 normalized occupancy.

For CTTCTATC, the binding signal worked out at 0.0768 normalized occupancy.

For the sequence AAAACGTA, the binding signal came to 0.0744 normalized occupancy.

In the case of AAGGTGCC, the binding signal is 0.0753 normalized occupancy.

As to CGCGTGAA, the binding signal was found to be 0.105 normalized occupancy.

With GCATATGC, the binding signal was found to be 0.0998 normalized occupancy.

Regarding GTATTGAC, the binding signal was 0.0759 normalized occupancy.

Consider TCTTATCA, for which the binding signal was determined as 0.0736 normalized occupancy.

CATGCAAG: the binding signal is 0.0837 normalized occupancy.

AGTAACTC: the binding signal was 0.0742 normalized occupancy.

In the case of CCACGCGG, the binding signal turned out to be 0.32 normalized occupancy.

Consider ATTGGCAG, for which the binding signal was 0.0726 normalized occupancy.

Turning to GTCAGCAC, the binding signal came to 0.0806 normalized occupancy.

Consider ATTGGGGC, for which the binding signal is 0.0771 normalized occupancy.

ATGATTGG: the binding signal was 0.0808 normalized occupancy.

Regarding CTTATAGA, the binding signal was found to be 0.0769 normalized occupancy.

With ATCCACAG, the binding signal came to 0.078 normalized occupancy.

With ATATCTCC, the binding signal was 0.0807 normalized occupancy.

As for ACGTGATG, the binding signal was found to be 0.103 normalized occupancy.

As to AGGGGTGA, the binding signal was 0.082 normalized occupancy.

With CAGGTGTC, the binding signal was found to be 0.0839 normalized occupancy.

Consider CACGCGAA, for which the binding signal worked out at 0.105 normalized occupancy.

Consider AACCTTGT, for which the binding signal amounted to 0.0729 normalized occupancy.

Consider ATGTACAA, for which the binding signal is 0.0815 normalized occupancy.

For the sequence AGACGTGG, the binding signal was 0.0819 normalized occupancy.

CATGCACG: the binding signal is 0.101 normalized occupancy.

As for ACCATTGC, the binding signal came to 0.0746 normalized occupancy.

Take AGTCACAC: the binding signal came out at 0.0886 normalized occupancy.

Turning to ATCATGCA, the binding signal came to 0.0894 normalized occupancy.

With AAGGTGGC, the binding signal is 0.0758 normalized occupancy.

For CACGCTGC, the binding signal was found to be 0.131 normalized occupancy.

GATGATAA: the binding signal is 0.078 normalized occupancy.

Consider TAACTAGA, for which the binding signal came out at 0.0765 normalized occupancy.

As for GACATGTA, the binding signal was found to be 0.0884 normalized occupancy.

In the case of CCGCACGA, the binding signal is 0.0824 normalized occupancy.

In the case of ACATGGTA, the binding signal was 0.104 normalized occupancy.

With ATGTCACC, the binding signal was 0.08 normalized occupancy.

Consider GAACGTGA, for which the binding signal was 0.0801 normalized occupancy.

TCACATGA: the binding signal was determined as 0.109 normalized occupancy.

The values are drawn from article PMC4242493, “Sequence specificity incompletely defines the genome-wide occupancy of Myc”.
